{"source": "PubChem BioAssay"}
{"assay": "small molecules captured by biotinylated probe aFSTL3 – biochemical, small-molecule microarray, fluorescence 635/667, stem cell growth factor project, primary screen (AID 1064);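 further: measures binding of the biotinylated anti-FSTL3 antibody to printed compounds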", "settings": "higher = more signal"}
{"smiles": "[N-]=[N+]=Nc1ccccc1[C@H]1OC(c2ccc(OCCCO)cc2)=N[C@@]1(Cc1ccccc1)C(=O)N1CCCCC1", "composite z-score": 0.308}
{"smiles": "CCCNC(=O)[C@@]1(c2ccc([N+](=O)[O-])cc2)CC(=O)N(C2CCCCC2)[C@@H]1c1ccc(CO)cc1", "composite z-score": -0.0597}
{"smiles": "CN1C(=O)C2C=CC(C(O)c3ccccn3)N(N(c3ccccc3)c3ccccc3)C2C1=O", "note": "(stereo unspecified)", "composite z-score": 0.733}
{"smiles": "COCCOC(=O)N1C(=O)[C@@]2(c3cc(C#CC4=CCCCC4)ccc31)[C@H](c1ccc(O)cc1)N1[C@H](c3ccccc3)[C@H](c3ccccc3)OC(=O)[C@H]1[C@@H]2C(=O)N1CCN(c2ncccn2)CC1", "composite z-score": 0.875}
{"smiles": "C[N+](C)(C)CCCCCCNC(=O)[C@H]1C[C@H]2C(=O)N[C@@H](Cc3ccccc3)C(=O)N2[C@H]1c1ccc(O)cc1", "composite z-score": 0.18}
{"smiles": "O=C1NC(=O)C2C1C=CC(C(O)c1cccc3ccccc13)N2Nc1ccc(Cl)cc1Cl", "note": "(stereo unspecified)", "composite z-score": 0.475}
{"smiles": "COC(=O)[C@@]1(Cc2ccc(F)cc2)[C@H]2c3cc(C(=O)N4CCCC4)n(CCc4ccc(O)c(O)c4)c3C[C@H]2CN1C(=O)c1ccccc1", "composite z-score": 1.41}
{"smiles": "O=C(CS)NCCCCCCNC(=O)[C@H]1C[C@H]2C(=O)N[C@@H](Cc3ccccc3)C(=O)N2[C@H]1c1ccc(O)cc1", "composite z-score": -0.361}
{"smiles": "C#CCN([C@@H](Cc1ccc(O)cc1)C(=O)OC)[C@@H](/C=C/C1CC1)[C@H](O)Cc1ccccc1", "composite z-score": 0.164}
{"smiles": "CCOC(=O)c1ccc(NC(=O)O[C@H]2[C@H](OC(=O)Nc3ccc4c(c3)OCO4)[C@@H](OC(=O)Nc3ccc4c(c3)OCO4)[C@@H](OC)O[C@@H]2CO)cc1", "composite z-score": -0.0691}
{"smiles": "O=c1n(-c2ccccc2)c(=O)n2n1CC(COc1ccccc1)=C([C@H](O)CCc1ccccc1)[C@@H]2CO", "composite z-score": -0.333}
{"smiles": "COc1ccc([Si](C)(C)[C@@H]2[C@@H](CC(=O)N3Cc4ccccc4C[C@H]3CO)O[C@]3(C(=O)N(Cc4cccc(N5C(=O)c6cccc7cccc5c67)c4)c4ccccc43)[C@H]2C)cc1", "composite z-score": -0.345}
{"smiles": "CN(C)C(=O)[C@]1(CCS(=O)(=O)c2ccccc2)N=C(c2ccc(OCCCO)cc2)O[C@@H]1c1ccccc1N=[N+]=[N-]", "composite z-score": 0.169}
{"smiles": "COC(=O)[C@@]1(Cc2ccc(OC)cc2)[C@H]2c3cc(C(=O)N4CCCC4)n(Cc4c(-c5ccccc5)noc4C)c3C[C@H]2CN1C(=O)c1ccccc1", "composite z-score": 0.194}
{"smiles": "O=C1O[C@H](c2ccccc2)[C@H](c2ccccc2)N2[C@H]1[C@@H](C(=O)O)[C@]1(C(=O)Nc3ccc(C#CC4=CCCCC4)cc31)[C@H]2c1ccc(O)cc1", "composite z-score": -0.261}
{"smiles": "COc1cc2c(cc1OC)CN(C(=O)[C@@H]1[C@H]3C(=O)O[C@H](c4ccccc4)[C@H](c4ccccc4)N3[C@H](c3ccc(OCCO)cc3)[C@@]13C(=O)Nc1ccccc13)CC2", "composite z-score": -0.164}
{"smiles": "COC(=O)[C@@]1(Cc2ccccc2)[C@H]2c3cc(C(=O)N(C)C)n(CCN4CNCC4=O)c3C[C@H]2CN1C(=O)c1ccccc1", "composite z-score": 1.13}
{"smiles": "CN(C)c1ccc(C(O)C2C=CC3C(=O)N(c4ccccc4)C(=O)C3N2Nc2ccc([N+](=O)[O-])cc2)cc1", "note": "(stereo unspecified)", "composite z-score": 0.155}
{"smiles": "C=C(C)c1cc2c(c(CCCCCC)n1)[Si](C(C)C)(C(C)C)OC2", "composite z-score": -0.392}
{"smiles": "O=C1O[C@@H](c2ccccc2)[C@@H](c2ccccc2)N2[C@@H](c3ccc(O)cc3)[C@]3(C(=O)Nc4ccc(C#CC5(O)CCCCCC5)cc43)[C@@H](C(=O)NC[C@H](O)c3ccccc3)[C@H]12", "composite z-score": 0.107}
{"smiles": "COCCCNC(=O)[C@@]1(Cc2ccccc2N=[N+]=[N-])N=C(c2ccc(OCCCO)cc2)O[C@H]1c1ccccc1", "composite z-score": 0.6}
{"smiles": "O=C1O[C@H](c2ccccc2)[C@H](c2ccccc2)N2[C@H]1[C@@H](C(=O)Nc1nc3ccccc3s1)[C@]1(C(=O)Nc3ccc(C#CCCO)cc31)[C@H]2c1ccc(O)cc1", "composite z-score": -0.309}
{"smiles": "COC(=O)[C@@]1(Cc2ccccc2)[C@H]2c3cc(C(=O)N(C)C)n(CCc4ccc(O)c(OC)c4)c3C[C@H]2CN1C(=O)c1ccccc1", "composite z-score": 0.514}
{"smiles": "O=C1OCC=C[C@H]2OC34C=CCN(c5ccc(Cl)cc5)C(=O)[C@H]3N(CCO)C(=O)[C@@H]4[C@@H]12", "note": "(stereo partly specified)", "composite z-score": 0.601}
{"smiles": "CC(C)Cc1ccc(CN2CC[C@@H](NC(=O)Nc3ccccc3)C2)cc1", "composite z-score": -0.0474}
{"smiles": "C=CCC(OC(C)=O)[C@@H]1[C@@H](N(Cc2cc3ccccc3o2)C(=O)c2ccc(-c3ccccc3)cc2)c2cc(OCCCO)ccc2N1C(=O)c1ccc2ccccc2c1", "note": "(stereo partly specified)", "composite z-score": -0.0256}
{"smiles": "Cc1ccc(S[C@]2(C(=O)O)CC(=O)N(Cc3ccccc3Cl)[C@@H]2c2ccc(CO)cc2I)cc1", "composite z-score": 0.655}
{"smiles": "COCCCNC(=O)[C@@]1(Sc2ccc(C)cc2)CC(=O)N(C2CCCCC2)[C@@H]1c1ccc(CO)cc1", "composite z-score": 0.863}
{"smiles": "COCC1=C2[C@@H](CCc3ccccc3)OB(O)C[C@@H]2[C@@H]2C(=O)C=CC(=O)[C@@H]2C1", "composite z-score": -0.265}
{"smiles": "COc1ccc([Si](C)(C)[C@@H]2[C@@H](CCn3cc([C@H](O)c4ccccc4)nn3)O[C@]3(C(=O)N(Cc4ccc(N5CCC5=O)cc4)c4ccccc43)[C@H]2C)cc1", "composite z-score": 0.554}
{"smiles": "CCOc1cc(C(O)C2C=CC3C(=O)N(C)C(=O)C3N2Nc2ccccc2)ccc1O", "note": "(stereo unspecified)", "composite z-score": -0.329}
{"smiles": "C=C(C(=O)CC[C@@H](OC(C)=O)c1ccc(CO)o1)C(C)C", "composite z-score": -0.0468}
{"smiles": "CC(=O)NCCCC[C@@H]1NC(=O)[C@@H]2C[C@H](C(=O)NCCCC[N+](C)(C)C)[C@H](c3ccc(O)cc3)N2C1=O", "composite z-score": -0.235}
{"smiles": "CCOC(=O)C1CCCCN1", "note": "(stereo unspecified)", "composite z-score": 0.267}
{"smiles": "C=CCOC(=O)[C@H]1[C@@H]2C(=O)O[C@@H](c3ccccc3)[C@@H](c3ccccc3)N2[C@@H](c2ccc(OCCOC(=O)[C@@H]3C[C@@H]4C(=O)N[C@@H](CCCCN(C)C)C(=O)N4[C@@H]3c3ccc(O)cc3)cc2)[C@]12C(=O)Nc1ccccc12", "composite z-score": -0.0613}
{"smiles": "CCCC[C@@H]1C[C@H]1[C@@H](NC(=O)c1cccs1)c1ccc(C(F)(F)F)cc1", "composite z-score": 0.211}
